PRC2 inh: EZH2/PRC2 methyltransferase inhibitors, primary screen, biochemical, DELFIA time-resolved fluorescence, single point | Histone-lysine N-methyltransferase EZH2 (Homo sapiens), Q15910 | PRC2 H3K27 methylation, DELFIA TRF, 1 h | 0.35% of 57,000 active | inhibition, % at 12.5 µM;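 active = mean inhibition of replicates at least 50% and every single replicate also reaching 50%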;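 also: dimethyl H3K27 on biotinylated H3 21-44 peptide detected by antibody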
Target sequence (Q15910 whole entry, looked up): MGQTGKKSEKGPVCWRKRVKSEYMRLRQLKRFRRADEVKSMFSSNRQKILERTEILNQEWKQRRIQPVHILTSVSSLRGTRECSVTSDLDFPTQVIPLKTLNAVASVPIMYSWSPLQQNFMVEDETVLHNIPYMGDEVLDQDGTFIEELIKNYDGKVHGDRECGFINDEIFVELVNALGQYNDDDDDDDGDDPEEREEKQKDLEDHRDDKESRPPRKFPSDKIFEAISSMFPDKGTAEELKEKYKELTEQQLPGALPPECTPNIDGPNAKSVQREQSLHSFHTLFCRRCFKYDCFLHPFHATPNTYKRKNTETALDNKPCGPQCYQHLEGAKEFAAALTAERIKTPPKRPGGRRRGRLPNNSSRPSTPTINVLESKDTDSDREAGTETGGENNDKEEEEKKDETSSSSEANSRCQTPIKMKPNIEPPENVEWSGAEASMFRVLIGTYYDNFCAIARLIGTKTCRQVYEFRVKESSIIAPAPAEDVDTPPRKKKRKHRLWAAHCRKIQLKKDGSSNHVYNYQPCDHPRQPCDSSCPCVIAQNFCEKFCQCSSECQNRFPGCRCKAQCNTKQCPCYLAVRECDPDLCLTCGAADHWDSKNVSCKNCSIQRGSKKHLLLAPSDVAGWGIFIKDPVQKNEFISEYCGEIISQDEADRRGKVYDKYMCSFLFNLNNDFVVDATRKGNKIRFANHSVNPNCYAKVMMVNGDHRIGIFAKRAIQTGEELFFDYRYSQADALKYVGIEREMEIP
A number is an active result. This is one part of a sample in which hits are shown more often than they occur.

What do the screens show for `O=C(O)CCCCCCC(=O)N/N=C/c1ccc(F)cc1`?
PRC2 inh: inactive

How did Cc1ccc(C2C(C(=O)c3cccs3)C(=O)C(=O)N2CCN(C)C)o1 (centres undefined) do in these assays?
PRC2 inh: inactive

Results for CSc1ccccc1NC(=O)CN(c1cccc(Cl)c1Cl)S(C)(=O)=O ?
PRC2 inh: inactive

Results for COc1cccc2cc(-c3nnc(SCC(=O)Nc4cccc(Br)c4)n3C)oc12 ?
PRC2 inh: inactive

Results for COc1cc(OC)cc(-c2nnc(SCC(=O)Nc3ccc(Cl)cc3)n2-c2ccc(F)cc2)c1 ?
PRC2 inh: inactive

What do the screens show for `NC(=O)COc1ccc(S(=O)(=O)N2CCOCC2)cc1`?
PRC2 inh: inactive

What do the screens show for `C/C=C1/CN[C@H]2Cc3c([nH]c4ccccc34)C(=O)C[C@H]1C2C(=O)OC` (some centres undefined)?
PRC2 inh: inactive

What do the screens show for `O=C(CCCCC(=O)N/N=C/c1ccccc1Br)NO`?
PRC2 inh: inactive

How did C[C@H]1CC(O)C23COC(=O)[C@@H]2CCC[C@@H]3[C@@]12C[C@@H](c1ccoc1)OC2=O (some centres undefined) do in these assays?
PRC2 inh: inactive

What do the screens show for `C#CCN(O[C@@H](/C=C/[C@@H](O)Cc1ccccc1)C1CC1)[C@@H](Cc1ccc(N=[N+]=[N-])cc1)C(=O)OC`?
PRC2 inh: inactive

How did C=C1C(O)CC2C(C(=O)OC)=CO[C@@H](O[C@@H]3O[C@H](CO)[C@@H](O)[C@H](O)[C@H]3O)C12 (some centres undefined) do in these assays?
PRC2 inh: inactive

How did COc1cc(O)c(C(=O)/C=C/c2ccc(OC)c(OC)c2)c(OC)c1 do in these assays?
PRC2 inh: inactive

What do the screens show for `CC(C)C1CCC2(C)CCC(O)C(C)(O)C2C1OC(=O)/C=C/c1ccccc1` (centres undefined)?
PRC2 inh: inactive

Results for CCOC(=O)c1c(-c2ccc(C)cc2)csc1NC(=O)c1cccc(OC(C)=O)c1 ?
PRC2 inh: inactive

What do the screens show for `C[C@H](CO)N1C[C@H](C)[C@H](CN(C)C(=O)CC2CC2)Oc2cc(C3=CCCC3)ccc2S1(=O)=O`?
PRC2 inh: 55

Results for CC(C)CC#Cc1ccc2c(c1)O[C@@H](CN(C)Cc1ccc(F)cc1)[C@H](C)CN([C@H](C)CO)S2(=O)=O ?
PRC2 inh: inactive

What do the screens show for `COC(=O)CCCCCCC(=O)N/N=C/c1ccc(-c2ccccc2)c(F)c1`?
PRC2 inh: 60

How did C/C=C1\C(O[C@@H]2O[C@H](CO)[C@@H](O)[C@H](O)[C@H]2O)OC=C(C(=O)OC)C1CC(=O)OC[C@H]1O[C@@H](OCCc2ccc(O)cc2)[C@H](OC(=O)CC2C(C(=O)OC)=COC(O[C@@H]3O[C@H](CO)[C@@H](O)[C@H](O)[C@H]3O)/C2=C\C)[C@@H](O)[C@@H]1O (some centres undefined) do in these assays?
PRC2 inh: inactive

How did CC(Sc1nc(-c2ccccc2)c(C#N)c(=O)[nH]1)C(=O)Nc1cccc(Cl)c1 (centres undefined) do in these assays?
PRC2 inh: 63

How did C[C@@H]1CN([C@H](C)CO)S(=O)(=O)c2ccc(/C=C/c3ccccc3)cc2O[C@@H]1CN(C)Cc1ccc(C(=O)O)cc1 do in these assays?
PRC2 inh: inactive

What do the screens show for `COc1ccc(NC(=O)CSc2ncnc3c2sc2nc(N4CCOCC4)c4c(c23)CC(C)(C)OC4)cc1`?
PRC2 inh: inactive

What do the screens show for `Cc1ccc(-c2ccc3c(c2)O[C@H](CN(C)Cc2ccc(C(=O)O)cc2)[C@H](C)CN([C@H](C)CO)S3(=O)=O)cc1`?
PRC2 inh: inactive

Results for O=c1c(O[C@@H]2O[C@H](CO)[C@@H](O)[C@H](O)[C@H]2O)c(-c2ccc(O)cc2)oc2cc(O)cc(O)c12 ?
PRC2 inh: inactive

What do the screens show for `Clc1snnc1CN1CCOCC1`?
PRC2 inh: inactive

How did O=C(CSc1nc(-c2ccccc2)cc(=O)[nH]1)Nc1cccc(Cl)c1Cl do in these assays?
PRC2 inh: inactive

How did Cc1cc(=O)c2c(O)c3c(O)cc(O)c4c5c(O)cc(O)c6c(O)c7c(=O)cc(C)c8c1c2c(c34)c(c65)c78 do in these assays?
PRC2 inh: 64

Results for C[C@H]1[C@H](C)CC[C@]2(C(=O)O)CC[C@]3(C(=O)O)C(=CCC4[C@@]5(C)CC[C@H](O[C@@H]6O[C@@H](C)[C@H](O)[C@@H](O)[C@H]6O)C(C)(C)C5CC[C@]43C)[C@H]12 (some centres undefined) ?
PRC2 inh: inactive

What do the screens show for `COC(=O)C1=CO[C@@H](O[C@@H]2O[C@H](CO)[C@@H](O)[C@H](O)[C@H]2O)[C@@H]2[C@@H](C)[C@@H](O)[C@@H](OC(=O)/C=C/c3ccc(O)c(O)c3)[C@H]12`?
PRC2 inh: inactive

How did CC(NS(=O)(=O)c1ccccc1)C(=O)Nc1ccccc1C(F)(F)F (centres undefined) do in these assays?
PRC2 inh: inactive

What do the screens show for `COc1cc(O)c(OC)c2c1C(=O)CC(c1ccccc1)O2` (centres undefined)?
PRC2 inh: 77

What do the screens show for `CC(C)CC#Cc1ccc2c(c1)O[C@H](CN(C)Cc1ccc(C(=O)O)cc1)[C@@H](C)CN([C@H](C)CO)S2(=O)=O`?
PRC2 inh: 70

What do the screens show for `COc1ccc(C)cc1NC(=O)c1ccc(OCC(=O)Nc2cccc(C(F)(F)F)c2)cc1`?
PRC2 inh: inactive

Results for O=C(CCCCC(=O)N/N=C/c1ccc(-c2ccccc2)c(F)c1)NO ?
PRC2 inh: inactive

What do the screens show for `CCN1CCCC1CNC(=O)C(NC(=O)c1ccc(C23CC4CC(CC(C4)C2)C3)cc1)C(C)C` (centres undefined)?
PRC2 inh: inactive

Results for COc1ccc(-c2nc(SCC(=O)Nc3cccc(Br)c3)n[nH]2)cc1 ?
PRC2 inh: inactive

What do the screens show for `Cc1ccc(S(=O)(=O)NCC(=O)Nc2ccccc2F)cc1`?
PRC2 inh: inactive

Results for O=C(CSc1nc(-c2ccccc2)cc(=O)[nH]1)Nc1cc(C(F)(F)F)ccc1Cl ?
PRC2 inh: 64

Results for CN(C(=S)SCc1ccccc1)c1ccccc1 ?
PRC2 inh: 66.5

Results for COC(=O)c1ccc(NC(=O)CCC(=O)c2ccc(C)cc2C)cc1 ?
PRC2 inh: inactive

How did C[C@@H]1CN([C@@H](C)CO)C(=O)c2cc(NS(=O)(=O)c3cccs3)ccc2O[C@@H]1CN(C)Cc1ccccc1 do in these assays?
PRC2 inh: inactive

Results for O=c1c2c3c(sc2nc(SCc2nc4ccccc4[nH]2)n1-c1ccccc1)CCC3 ?
PRC2 inh: inactive

How did Cc1ccccc1-c1nnc(SCC(=O)Nc2ccc(F)c(F)c2)n1C do in these assays?
PRC2 inh: inactive

Results for CC(C)CC#Cc1ccc2c(c1)O[C@@H](CN(C)Cc1ccccc1)[C@@H](C)CN([C@H](C)CO)S2(=O)=O ?
PRC2 inh: inactive

What do the screens show for `C=CC(C)(O)CC/C=C(\C)C(=O)OCC1CCC2C(C(=O)O)=COC(OC3OC(CO)C(O)C(O)C3O)C12` (centres undefined)?
PRC2 inh: inactive

Results for CC1(C)CC[C@]2(C(=O)O[C@@H]3O[C@H](CO)[C@@H](O)[C@H](O)[C@H]3O)CC[C@]3(C)C(=CCC4[C@@]5(C)CC[C@H](OC6O[C@H](CO)[C@@H](O)[C@H](O[C@@H]7O[C@H](CO)[C@@H](O)[C@H](O)[C@H]7O)[C@H]6O)C(C)(C)C5CC[C@]43C)[C@@H]2C1 (some centres undefined) ?
PRC2 inh: inactive

What do the screens show for `C[C@@H]1CN([C@H](C)CO)S(=O)(=O)c2ccc(C3=CCCC3)cc2O[C@@H]1CN(C)C(=O)CC1CC1`?
PRC2 inh: inactive

Results for CCC(Sc1nnnn1-c1ccccc1)C(=O)Nc1ccc([N+](=O)[O-])cc1 (centres undefined) ?
PRC2 inh: inactive

Results for O=C(O)CCCCCCC(=O)N/N=C/c1ccc(N(c2ccccc2)c2ccccc2)cc1 ?
PRC2 inh: 62.6

What do the screens show for `COC(=O)C(C)Sc1nc(N2CCOCC2)nc(N2CCOCC2)n1` (centres undefined)?
PRC2 inh: inactive
